Our source for the growth values is PubChem BioAssay (NCI).

Compounds without any hit were thinned out: in the full panel of roughly 83,000, 20% have a hit.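 Growth was measured after 48 h exposure to one concentration of compound in 96-well plates. Values under 10 count as active.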 A number with no mark means an inactive call. Activity calls are given as the source filed them.

Some test systems named below: NCI-H23 lung; NCI-H226 lung; NCI-H322M lung; HOP-62 NSCLC; NCI-H460 lung; NCI-H522 lung; A549/ATCC NSCLC; 786-0 renal; COLO 205 colon; DU-145 prostate; K-562 leukemia; MALME-3M melanoma; MDA-MB-231 breast; RXF 393 renal; SF-268 CNS; SF-295 CNS; SF-539 CNS; UACC-257 melanoma; M14 melanoma; HCT-15 colon.
Experiment in all cases: NCI-60 one-dose screen, 48 h (100 = growth as untreated, 0 = no growth, -100 = all killed)
Common to all, as to settings: 10 µM unless noted

Take `COc1ccc2c(c1)C(=O)c1c-2c(=O)n(CCCCCCC(=O)NO)c2ccccc12`: the growth with NCI-H23 lung is -41.9% (active); in the assay with NCI-H226 lung, 1.93% (active); with NCI-H322M lung, -3.32% (active); in the assay on HOP-62 NSCLC, -3.67% (active); with NCI-H460 lung, 3.19% (active); in the assay on NCI-H522 lung, 4.79% (active). For the same compound, the growth in the assay with A549/ATCC NSCLC was -10.4% (active); in the assay on 786-0 renal, -3.09% (active); in the assay with COLO 205 colon, -39.3% (active); in the assay with DU-145 prostate, 9.94% (active); in the assay on K-562 leukemia, 8.79% (active); with MALME-3M melanoma, -23.1% (active). For the same compound, the growth with MDA-MB-231 breast was -5.72% (active); in the assay with RXF 393 renal, -60.9% (active); in the assay on SF-268 CNS it was 10.1%; in the assay on SF-295 CNS, -33.7% (active); in the assay on SF-539 CNS, 7.21% (active); with UACC-257 melanoma it was -6.3% (active). The results for the growth in the assay with M14 melanoma and in the assay with HCT-15 colon were -0.387% (active) and 13.3%, respectively.

With `c1ccc(Nc2nnc(-c3cc(-c4cccnc4)n(-c4ccccc4)n3)s2)cc1`, the growth with NCI-H23 lung was 78.6%; in the assay with NCI-H226 lung it was 99.8%; in the assay on NCI-H322M lung it was 109%; in the assay on HOP-62 NSCLC it was 99.1%; with NCI-H460 lung, 80.5%; in the assay on NCI-H522 lung, 71%. In addition, the growth in the assay on A549/ATCC NSCLC is 74.1%; with 786-0 renal, 77.1%; in the assay with COLO 205 colon it was 83.3%; in the assay with DU-145 prostate, 94.3%; in the assay with K-562 leukemia, 36.1%; in the assay on MALME-3M melanoma, 83.3%. The growth was 35.6% in the assay with MDA-MB-231 breast; 71.8% in the assay on RXF 393 renal; 113% in the assay with SF-268 CNS; 40.8% with SF-295 CNS; 104% in the assay with SF-539 CNS; 139% with UACC-257 melanoma. In addition, in the assay with HCT-15 colon, the growth is 8.1% (active).

Regarding `CCCCCCCCCCCCCCCCCc1nccn1CCO`, the growth in the assay with NCI-H23 lung was 70.7%; with NCI-H226 lung, 97.3%; in the assay on NCI-H322M lung it was 78.1%; in the assay on HOP-62 NSCLC, 68%; with NCI-H460 lung, 24.6%; with NCI-H522 lung, 52.6%. Also, the growth is 64.7% with A549/ATCC NSCLC; 62.3% with 786-0 renal; 19% in the assay with COLO 205 colon; 90% in the assay with DU-145 prostate; 3.81% (active) in the assay on K-562 leukemia; 89.7% in the assay with MALME-3M melanoma. Moreover, the growth with MDA-MB-231 breast was 69.6%; in the assay with RXF 393 renal, 72.3%; in the assay with SF-268 CNS, 73.5%; in the assay with SF-295 CNS, 144%; with SF-539 CNS, 66.5%; in the assay with UACC-257 melanoma it was 90.2%. Moreover, the growth with M14 melanoma is 64.9%; in the assay on HCT-15 colon, 8.52% (active).

As for `COc1cc(Oc2cc(-c3cccnc3)ccc2NC(=O)Nc2ccc(F)cc2F)cc(OC)c1OC`, the growth in the assay with NCI-H23 lung was 99%; with NCI-H226 lung it was 97%; in the assay on NCI-H322M lung, 112%; with HOP-62 NSCLC it was 96.4%; in the assay with NCI-H460 lung it was 99.1%; in the assay with NCI-H522 lung it was 94.8%. In addition, the growth with A549/ATCC NSCLC is 94.6%; with 786-0 renal it was 100%; in the assay with COLO 205 colon, 96.9%; in the assay on DU-145 prostate, 113%; in the assay with K-562 leukemia, 96.6%; in the assay with MALME-3M melanoma, 105%. For the same compound, the growth in the assay on MDA-MB-231 breast was 91.5%; with RXF 393 renal, 97.5%; in the assay with SF-268 CNS, 107%; in the assay with SF-295 CNS it was 110%; with SF-539 CNS it was 105%; in the assay with UACC-257 melanoma, 92.6%. Moreover, the growth in the assay with M14 melanoma was 110%; in the assay with HCT-15 colon it was 111%.

On to `C=C1CC[C@@H]2[C@](C)(COC(C)=O)[C@H](OC(C)=O)CC[C@@]2(C)[C@@H]1CC(Nc1ccc(S(=O)(=O)Nc2cc(C)on2)cc1)C1=CCOC1=O` (stereo partly drawn), for which the growth with NCI-H23 lung was 71%; with NCI-H226 lung, 79.5%; in the assay on NCI-H322M lung, 80.4%; in the assay with HOP-62 NSCLC, 60.2%; with NCI-H460 lung, 79.5%; with NCI-H522 lung, -20.2% (active). Also, the growth in the assay with A549/ATCC NSCLC was 72.2%; with 786-0 renal, 89.8%; in the assay with COLO 205 colon it was 29%; with DU-145 prostate, 71.1%; in the assay with K-562 leukemia it was 9.67% (active); with MALME-3M melanoma, 56.6%. Also, the growth in the assay with MDA-MB-231 breast is 61.1%; in the assay on RXF 393 renal, 29.8%; in the assay with SF-268 CNS it was 67.3%; in the assay on SF-295 CNS it was 100%; in the assay on SF-539 CNS, 6.3% (active); in the assay on UACC-257 melanoma, 68.9%. The growth in the assay with M14 melanoma was 29.9%; with HCT-15 colon, 0.176% (active).

As to `O=C(Nc1ccc(Cl)cc1)Nc1ccc(Nc2nncc3ccccc23)cc1`, the growth with NCI-H23 lung is 12.5%; with NCI-H226 lung it was 33.3%; in the assay on NCI-H322M lung, 64.3%; in the assay on HOP-62 NSCLC, 38.7%; in the assay with NCI-H460 lung, 9.89% (active); with NCI-H522 lung, 11.9%. Besides, the growth in the assay on A549/ATCC NSCLC was 20.1%; with 786-0 renal, 50.4%; in the assay on COLO 205 colon, 18.6%; with DU-145 prostate it was 33.7%; with K-562 leukemia, 9.49% (active); in the assay on MALME-3M melanoma, 38.5%. Moreover, the growth with MDA-MB-231 breast is 36.6%; in the assay with RXF 393 renal, 65.7%; with SF-268 CNS, 42.4%; with SF-295 CNS, 17.8%; with SF-539 CNS, 33%; with UACC-257 melanoma it was 15.3%. For the same compound, the values for the growth in the assay on M14 melanoma and in the assay with HCT-15 colon were 19.3% and 18.3%, respectively.

Consider `COC(=O)[C@]12CC[C@@H](C)[C@H](C)[C@@H]1C1=CC[C@@H]3[C@@]4(C)C=C(O)C(=O)[C@@]5(C)COC(=C54)C[C@@]3(C)[C@]1(C)CC2`, for which the growth was -73.1% (active) with NCI-H23 lung; -48.9% (active) with NCI-H226 lung; -25.3% (active) in the assay on NCI-H322M lung; -50.8% (active) with HOP-62 NSCLC; -66.2% (active) in the assay on NCI-H460 lung; -70.2% (active) in the assay on NCI-H522 lung. Further, the growth is -59.5% (active) in the assay with A549/ATCC NSCLC; -89.5% (active) in the assay on 786-0 renal; -63.9% (active) with COLO 205 colon; -80.7% (active) in the assay on DU-145 prostate; -97.8% (active) with K-562 leukemia; -59% (active) in the assay with MALME-3M melanoma. Further, the growth in the assay with MDA-MB-231 breast was -52.7% (active); with RXF 393 renal, -82.4% (active); in the assay with SF-268 CNS it was -45.3% (active); in the assay on SF-295 CNS it was -57.4% (active); with SF-539 CNS, -91.4% (active); with M14 melanoma, -63.2% (active). In addition, in the assay on HCT-15 colon, the growth was -82.3% (active).

Consider `COc1ccc(C2=NN(C(C)=O)C(c3cc(OC)c(OC)c(OC)c3)C2)cc1` (stereo not drawn), for which the growth in the assay on NCI-H23 lung is 101%; in the assay with NCI-H226 lung, 119%; with NCI-H322M lung, 119%; in the assay with HOP-62 NSCLC it was 105%; in the assay on NCI-H460 lung it was 108%; in the assay with NCI-H522 lung it was 67.7%. Besides, the growth with A549/ATCC NSCLC is 108%; in the assay on 786-0 renal it was 108%; with COLO 205 colon it was 108%; with DU-145 prostate, 107%; with K-562 leukemia, 75.4%; in the assay with MALME-3M melanoma, 120%. Further, the growth in the assay with MDA-MB-231 breast was 109%; with RXF 393 renal it was 111%; in the assay with SF-268 CNS it was 94.4%; in the assay with SF-295 CNS it was 95.4%; in the assay on SF-539 CNS, 91.5%; with UACC-257 melanoma, 113%. Besides, the growth was 98.3% in the assay on M14 melanoma and 84.6% in the assay on HCT-15 colon.
